{"source": "PubChem BioAssay AID463173", "about": "(ICCB-Longwood Screening Facility, Harvard Medical School, 2010)", "note": "Hit rate of the full screen: of about 52,000 compounds, about 1,700 (3.3%) were called active. No stated cut-off is given here; in the data, active means survival mostly below about 52% (no sharp cut-off); inactive means mostly above about 56%. The full list was thinned out, with actives kept by preference."}
{"tested_on": "Wild type", "experiment": "growth inhibition of S. aureus wild type versus tarO mutant, primary screen, teichoic acid synthesis inhibitors, RN4220, OD600 (AID 463173)", "conditions": "S. aureus RN4220 wild type/DeltatarO growth, OD600, 18 h, stronger effect = lower value, concentration not given here"}
{"smiles": "CSc1ncc(C(=O)Nc2ccc(Cl)cc2C(=O)c2ccccc2)c(C)n1", "survival": "88% (inactive)"}
{"smiles": "Cc1cccc(-n2c(/C=C/c3ccccc3O)nc3ccccc3c2=O)c1", "survival": "12% (inactive)"}
{"smiles": "Cc1ccc(C)c(CN2C(=O)c3ccccc3Sc3ccc(C(=O)N4CCC5(CC4)OCCO5)cc32)c1", "survival": "14% (active)"}
{"smiles": "COc1ccc(CNCC(=O)N2CCC3(CC2)OCCO3)cc1", "survival": "107% (inactive)"}
{"smiles": "COc1ccc(CN2CCNCC2)cc1", "survival": "98% (inactive)"}
{"smiles": "O=C(Nc1ccccc1)N(Cc1ccc2c(c1)OCO2)C1CCN(Cc2ccccc2)CC1", "survival": "78% (inactive)"}
{"smiles": "CCCC1(CCC)C(=O)NC(=Nc2ccccc2)NC1=O", "survival": "107% (inactive)"}
{"smiles": "O=c1c2ccccc2nc(/C=C\\c2ccccc2F)n1-c1ccc(O)cc1", "survival": "73% (inactive)"}
{"smiles": "Cc1cccc(NC(=O)Cn2cc(C(=O)c3ccccc3)c3ccccc32)c1C", "survival": "71% (inactive)"}
{"smiles": "Nc1c(C(=O)Nc2cccc(Br)c2)sc2nc3c(cc12)N1CCC3CC1", "survival": "63% (inactive)"}
{"smiles": "Cc1ccc(NC(=O)N(Cc2ccc3c(c2)OCO3)C2CCN(Cc3ccccc3)CC2)cc1F", "survival": "76% (inactive)"}
{"smiles": "COc1cc(OC)cc(C(=O)Nc2ccc(Cl)cc2C(=O)c2ccccc2Cl)c1", "survival": "139% (inactive)"}
{"smiles": "Cc1ccccc1-c1nc(CN2C(=O)CN=C(c3ccccc3)c3ccccc32)c(C)o1", "survival": "2% (active)"}
{"smiles": "Cc1ccccc1-n1c(/C=C/c2ccc(O)cc2)nc2ccccc2c1=O", "survival": "48% (inactive)"}
{"smiles": "N#Cc1cc2c(nc1SCC(=O)Nc1ccc(C(F)(F)F)cc1)C1CCN2CC1", "survival": "0% (active)"}
{"smiles": "COc1ccc(-n2c(/C=C\\c3ccccc3F)nc3ccccc3c2=O)c(OC)c1", "survival": "68% (inactive)"}
{"smiles": "COc1cccc(-n2c(/C=C/c3ccccc3O)nc3ccccc3c2=O)c1", "survival": "20% (inactive)"}
{"smiles": "CCC(C)N1CCN(Cc2ccccc2)CC1", "note": "(stereo not drawn)", "survival": "111% (inactive)"}
{"smiles": "N#CC(C#N)=Cc1cc(Br)cs1", "survival": "94% (inactive)"}
{"smiles": "O=S1(=O)N(Cc2ccccc2)CCCN1Cc1ccc(F)cc1Cl", "survival": "76% (inactive)"}
{"smiles": "O=S1(=O)N(Cc2ccccc2Cl)CCCN1Cc1ccccc1Cl", "survival": "-4% (active)"}
{"smiles": "CCOc1nc(NCc2ccco2)nc(N2CC3CC(C2)c2cccc(=O)n2C3)n1", "note": "(stereo not drawn)", "survival": "104% (inactive)"}
{"smiles": "O=C(CN1C(=O)CN=C(c2ccccc2)c2ccccc21)Nc1cccc(C(F)(F)F)c1", "survival": "48% (inactive)"}
